From ChEMBL document CHEMBL3988442, “University of Dundee, Small-Polar-MMV Screening Library” (2021)
Out of some 48,000 compounds screened, about 13,000 (27%) showed an effect of 50% or more. Some of the results follow.

test system: Wolbachia pipientis; experiment: Anti-Wolbachia Cell-Based Screen; format: functional; parameters: scale not given: in the data most compounds retested in dose-response had high values; conditions: 5 µM

Row | SMILES | Percent Effect [%]
1 | CC(C)S(=O)(=O)c1ccccc1C(=O)NCC1Cc2ccccc2O1 (configuration not stated) | -14.53
2 | Cn1nc(C(=O)NCc2cccc(Cn3ccnc3)c2)ccc1=O | -21.54
3 | CCc1nnc(CN(C)c2cc(C)nc3c(C)c(C)nn23)o1 | 7.383
4 | CC(C)[C@H]1COC(=O)N1Cc1nccn1C(C)C | -0.6769
5 | Cc1cc(C(=O)N2CCC(N3CCNC3=O)CC2)nn1C(C)(C)C | -1.395
6 | NCC1Cc2cc(F)cc(-c3cnccn3)c2O1 (configuration not stated) | -7.505
7 | O=C(Nc1c(F)cccc1F)N1CC(c2nc(C3CC3)no2)C1 | 16.35
8 | CCn1cc(S(=O)(=O)NCC(OC)c2cccc(Cl)c2)cn1 (configuration not stated) | -3.186
9 | O=C(Cc1ccon1)NC1CCCN(c2ccccc2F)C1=O (configuration not stated) | 99.65
10 | CC(c1cccc(-c2ncc(C#N)c(N)n2)c1)N(C)C (configuration not stated) | 111.9
11 | CC1=N[C@@]2(CC[C@@H]3CN(Cc4ccccc4F)C[C@@H]32)C(=O)N1CC1CC1.O=C(O)C(F)(F)F | -0.009519
12 | Cc1nc(CN2CCC23CCN(Cc2ccoc2)CC3)cs1 | 97.06
13 | O=C(NC1(c2cccc(F)c2)CCOCC1)c1ccccn1 | 10.14
14 | Cc1ccsc1C(=O)NC(C)c1ccc2c(c1)CCC(=O)N2 (configuration not stated) | -2.921
15 | COc1ccc2nc(C3CC3)cc(C(=O)NCc3noc(C)n3)c2c1 | 1.07
16 | O=C(NCc1cc[nH]n1)NCC(c1ccc(F)cc1)N1CCOCC1 (configuration not stated) | 5.34
17 | CN(C)S(=O)(=O)N1CC[C@]2(C[C@H](Oc3ncccc3F)CO2)C1.O=C(O)C(F)(F)F | -14.15
18 | COc1ccc(C(=O)N2CCCC2c2cnn(C)c2)cn1 (configuration not stated) | 112.3
19 | CC(=O)c1cccc(S(=O)(=O)N2CCC(c3noc(C)n3)CC2)c1 | -3.648
20 | Fc1ccc(CN2CCCN(Cc3cscn3)CC2)cc1 | -1.277
21 | Cc1cc(C)c2cc(CNCc3ccc(C)o3)c3nn(C)c(=O)n3c2c1 | 122.6
22 | COc1ccccc1NC(=O)CC(C)NCc1scnc1C (configuration not stated) | -14.83
23 | CN(C)c1ccc(CC2CCN(c3cnccn3)C2)nn1 (configuration not stated) | 129.7
24 | CCCC(=O)NCCc1cc(N2CCN(C(C)=O)CC2)nc(C2CC2)n1 | 96.87
25 | Cn1c(=O)ccn(CC(=O)NCC2Cc3ccccc3O2)c1=O (configuration not stated) | 4.727

Row | SMILES | Percent Effect [%]
26 | CC(=O)N1CCC(NC(=O)c2cc(Cl)ccc2O)CC1 | 5.076
27 | COc1cccc(CN(C(=O)NC2CC2)C2CCC(O)CC2)c1 (configuration not stated) | 4.411
28 | N#Cc1nccnc1NC1CCN(c2c(F)cccc2F)C1 (configuration not stated) | 7.205
29 | Cn1cnnc1C1CCCN(C(=O)c2cc(Cl)cc(Cl)c2)C1 (configuration not stated) | 113.5
30 | CC(=O)NCC(=O)N1CCC2(CC1)NC(=O)CC2c1cccnc1.O=C(O)C(F)(F)F (configuration not stated) | 7.13
31 | O=C(O)c1c[nH]c2cc(NS(=O)(=O)c3cccc(F)c3F)ccc12 | 98.18
32 | COc1cc(CO)ccc1OCc1nc(C(C)C)no1 | -5.276
33 | CC(Nc1ccc(CN2CCCC2=O)cc1)c1ccc(C#N)cc1 (configuration not stated) | 3.244
34 | CCN1CCC2(CC1)CC(NC(=O)NC)c1cc(C)ccc12.O=C(O)C(F)(F)F (configuration not stated) | -18.25
35 | O=C(c1ccnnc1)N1C[C@@H](OCC2CCCC2)[C@H]2OCCC[C@H]21 | -2.599
36 | O=C(C[C@@H]1COC[C@H]2CN(C3CCCC3)C[C@@H]12)N1CCCCO1.O=C(O)C(F)(F)F | 2.72
37 | Cc1cccc(-c2nc(C)nn2CC(=O)NC(C)C)c1 | 108.3
38 | OCc1c(Cl)ncn1-c1ccccc1 | 94.93
39 | O=C(CCN1CCNCC1)N1CCC2(CC1)c1ccccc1CC2O (configuration not stated) | 4.718
40 | Cc1cccc(OC2CN(C(=O)c3cnn(C)c3)C2)c1 | -4.108
41 | CNC(=O)C1CCN(C(=O)NCc2ccc(C)n2C)CC1 | -3.399
42 | Cn1c(N)nnc1SC1CCCN(c2ccccc2F)C1=O (configuration not stated) | -7.514
43 | CS(=O)(=O)Nc1ccc(CNC(=O)CN2CCc3ccccc32)cc1 | 8.101
44 | O=C(C1CC=CC1)N1CCCn2nnc(CNc3ncccn3)c2C1 | 108.6
45 | CCN(Cc1ccoc1)C(=O)c1ccc(C)c(S(N)(=O)=O)c1 | 0.3555
46 | CN(C)C(=O)Cc1ccc(-c2cccc3c2CCNC3)cc1 | 105
47 | Cc1cccc(N2CCN(c3ccn4c(=O)[nH]nc4n3)CC2)c1C | -10.93
48 | CC(C)N1CCO[C@H]2CN(C(=O)c3ccoc3)C[C@H]21.O=C(O)C(F)(F)F | -10.4
49 | CC(C)n1cnnc1CNC(=O)CCCOc1ccccc1F | -11.73
50 | CC(C)[C@H](NC(=O)NC1CCS(=O)(=O)C1)C(=O)NCc1cccnc1 (some centres not stated) | 1.711

Row | SMILES | Percent Effect [%]
51 | O=C(NCc1ccccc1)N1CCc2ncnc(NC3CC3)c2CC1 | 108.7
52 | O=C(C1CCCC1)N1CCn2c(nnc2C2CCCNC2)C1 (configuration not stated) | 107.7
53 | O=C(NC1CCCc2c1[nH]c1ccc(F)cc21)c1n[nH]c2c1CCCC2 (configuration not stated) | 120.6
54 | COCC(C)N(C)C(=O)NC1CCN(c2ncccn2)CC1 (configuration not stated) | 0.8848
55 | CCN1C(=O)C(c2ccccc2)CC12CCN(c1ncccn1)CC2 (configuration not stated) | -1.132
56 | Cc1nc(O)cc(CN2CCC=C(CN(C)C(=O)c3ccco3)C2)n1 | 2.928
57 | Cc1cc(C)n(CC2CCCCN2CC(=O)Nc2nccs2)n1 (configuration not stated) | -11.15
58 | Cc1ncsc1C(=O)N1CCC(Nc2cccnn2)CC1 | -12.54
59 | COC(=O)CCNC(=O)c1c[nH]cc1-c1cccc(OC)c1 | 3.352
60 | CC(C)(C)C(=O)NCCC(=O)Nc1cc(C#N)cn1C(C)(C)C | -12.46
61 | Cc1csc(C(C#N)C(=O)NCc2cccnc2)n1 (configuration not stated) | -20.56
62 | COc1ccc(-c2cnc3n2CCNC32CCN(S(C)(=O)=O)CC2)cc1 | -5.963
63 | Cc1cnc(C(=O)N2CCC3(CCN3Cc3ccc(F)cc3)C2)cn1.O=C(O)C(F)(F)F (configuration not stated) | 105.8
64 | CCN1CCC2(CC1)C(=O)N(c1ccc(C)nc1)CCN2CC(C)C.O=C(O)C(F)(F)F | -13.38
65 | CS(=O)(=O)NC1CCN(C(=O)NCCc2ccccc2F)CC1 | 4.744
66 | COc1cccc2c1OCCCN(c1nc3c(c(=O)[nH]1)CCNCC3)C2 | -4.298
67 | Cc1cc(=O)n2nc(Oc3cccc(I)c3)sc2n1 | 98.58
68 | CNC(=O)[C@@H]1C[C@@H](NC(=O)Cc2nonc2C)CN1Cc1sccc1C | 27.67
69 | O=C(NCCc1ccn(-c2ccccc2)n1)N1CCC1 | 5.708
70 | O=C(c1cnccn1)N1CCN2C[C@H](OCC3CC3)C[C@H]2C1 | -2.249
71 | COCCNS(=O)(=O)c1ccc(Cl)c(C(=O)N(C)Cc2ccsc2)c1 | 14.25
72 | CC(=O)c1c[nH]c(C(=O)N2CCN(C(C(N)=O)c3ccccc3)CC2)c1 (configuration not stated) | -4.109
73 | CCCC(C)C(=O)Nc1ccc(OC)nc1N1CCN(C(C)=O)CC1 (configuration not stated) | -14.17
74 | CCSCc1ccnc(NC(=O)C2CCOC2)c1 (configuration not stated) | 20.8
75 | CC(C)NC(=O)N1CC[C@H]2N(C)CC[C@@]2(C(=O)Nc2cccnc2)CC1 | 104

Row | SMILES | Percent Effect [%]
76 | Cc1ccc(-n2cc(C(=O)N3CCn4c(C)nnc4C3)nn2)cc1 | 111.3
77 | CNC(=O)c1cc(C2CCCN2)n[nH]1.Cl (configuration not stated) | 155.4
78 | CCC1CN(CC(=O)N2CCCC2)CCN1CCOC (configuration not stated) | 124
79 | CO[C@H]1COCCN(C(=O)c2cc(C)oc2C(F)(F)F)C1 | -0.5452
80 | Cc1cn2c(n1)CCC(NC(=O)CCn1cncn1)C2 (configuration not stated) | -7.204
81 | CCn1c(CN(C)C)nnc1C1CCN(Cc2ccc(Cl)cc2F)CC1 | -5.252
82 | O=S(=O)(NCCCn1ccc2ccccc21)N1CCCCC1 | -18.64
83 | O=C(c1ccc2nccn2c1)N1CCC(CCn2cccn2)CC1 | -0.54
84 | CCc1noc(CS(=O)(=O)Cc2ccccc2C)n1 | 2.156
85 | Cc1ccccc1CS(=O)(=O)NCCCN1CCCCC1 | -4.018
86 | CCOCc1ccc(NC(=O)C(C)C)cc1 | 2.83
87 | CC(C)(C)C(=O)NCCNc1cc(N2CCCC2)ncn1 | -0.9567
88 | Cn1cc(CN2CCc3c(cnc(-c4ccccc4)c3C(=O)O)C2)cn1.O=C(O)C(F)(F)F.O=C(O)C(F)(F)F | -3.13
89 | Cc1cc(NC(=O)CNc2cccc(OC(F)F)c2C)n(C)n1 | -2.043
90 | O=C(CC1CC1)N1CCC2(CC(=O)N(c3cccc(F)c3)C2)C1 (configuration not stated) | -13.04
91 | CC(C)NC(=O)N1CCCCC1c1nnc2n1CCNC2 (configuration not stated) | 134
92 | Cc1cccc(S(=O)(=O)NC2CCN(CC(F)(F)F)C2)c1 (configuration not stated) | -3.118
93 | COc1cccc(-c2noc(-c3ccc(N4CC(N)C4)nc3)n2)c1OC | 0.2823
94 | COc1ncccc1NC(=O)N(C1CC1)C(C)C(C)C (configuration not stated) | 116
95 | CC(=O)NC1CCN(c2nc(N)nc3c2CCCC3)C1 (configuration not stated) | 13.41
96 | CC(=O)Cn1nc(-c2ccccc2F)ccc1=O | 119.2
97 | COc1ccc(OC)c(C2CCN(C(=O)[C@H]3CC[C@@H](O)CC3)C2)c1 (some centres not stated) | 4.796
